Measurements taken from PubChem BioAssay (Tox21).
Values without a mark were called inactive. Inconclusive results are not listed. A call without a number means that no potency is given here. Activity calls are given as the source filed them. Unless noted, the call rests on the fitted dose curve.

Key:
[1] = Nuclear factor erythroid 2-related factor 2/antioxidant responsive element (Nrf2/ARE) small molecule agonists: qHTS cell viability counter screen in human keratinocytes (AID 1919968; active means well fitted curve in the direction sought with a large enough effect in the repeat runs; an effect the other way counts as inactive or inconclusive; further: nearly all actives have a fitted effect of over 55% in size)
Method in brief: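 HaCaT ARE reporter line, 1,500 cells/well; 5 h settle, 37 C/5% CO2; cpd in DMSO pinned; 23 h exposure; CellTiter-Fluor, 1 h; fluorescence.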

[2] = Nuclear factor erythroid 2-related factor 2/antioxidant responsive element (Nrf2/ARE) small molecule agonists: luciferase reporter gene qHTS assay in human keratinocytes (AID 1919969); further: nearly all actives have a fitted effect of over 35% in size; further: potency means the concentration at half of the fitted maximal effect
[3] = target: Gonadotropin-releasing hormone receptor (Homo sapiens) (UniProt P30968); assay: Human gonadotropin-releasing hormone receptor (GnRHR) small molecule agonists, calcium flux assay in GnRHR-HEK293 cells (AID 1920063); further: nearly all actives have a fitted effect of over 35% in size
Gonadotropin-releasing hormone receptor (Homo sapiens), sequence (P30968 whole entry, looked up): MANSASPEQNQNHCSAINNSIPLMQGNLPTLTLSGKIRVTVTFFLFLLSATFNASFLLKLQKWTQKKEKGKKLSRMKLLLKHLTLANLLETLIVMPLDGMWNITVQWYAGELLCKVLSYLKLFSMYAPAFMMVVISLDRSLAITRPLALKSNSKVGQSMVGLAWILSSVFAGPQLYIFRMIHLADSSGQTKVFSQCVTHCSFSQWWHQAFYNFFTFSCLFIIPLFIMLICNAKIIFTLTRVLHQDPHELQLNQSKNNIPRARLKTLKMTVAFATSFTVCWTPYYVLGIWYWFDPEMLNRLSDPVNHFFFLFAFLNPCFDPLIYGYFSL
Method in brief: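 GnRHR-HEK293, 1500 cells/well, 18 h 37 C/5% CO2; Ca dye 1 h 37 C; cpd pinned (DMSO), agonist mode; kinetic FL 480/540, 3 min, 1 s reads; 15 conc, n=3.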

[4] = target: KiSS-1 receptor (Homo sapiens) (UniProt Q969F8); assay: Human kisspeptin (KISS1R) small molecule agonists, calcium flux assay in KISS1R-HEK293 cells (AID 1920064; active means well fitted curve in the direction sought with a large enough effect in the repeat runs; an effect the other way counts as inactive or inconclusive)
KiSS-1 receptor (Homo sapiens), sequence (Q969F8 whole entry, looked up): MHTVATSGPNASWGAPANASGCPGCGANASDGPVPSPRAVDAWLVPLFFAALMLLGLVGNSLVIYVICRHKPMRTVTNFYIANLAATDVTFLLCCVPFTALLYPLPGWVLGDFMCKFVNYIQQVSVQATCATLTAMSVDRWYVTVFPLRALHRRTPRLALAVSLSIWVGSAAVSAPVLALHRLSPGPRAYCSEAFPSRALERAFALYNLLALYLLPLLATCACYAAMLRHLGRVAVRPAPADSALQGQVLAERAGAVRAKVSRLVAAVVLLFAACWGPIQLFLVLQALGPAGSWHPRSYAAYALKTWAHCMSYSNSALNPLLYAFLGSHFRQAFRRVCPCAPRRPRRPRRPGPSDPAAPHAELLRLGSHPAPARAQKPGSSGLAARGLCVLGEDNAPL
Method in brief: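 Stable human KISS1R HEK293 line; 18 h plating, 37 C/5% CO2; calcium dye 1 h 37 C; compound pin transfer; kinetic fluorescence Ex/Em 480/540, 3 min.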

[5] = G protein-coupled receptor (GPCR) small molecule agonists, calcium flux assay: HEK293 wild type cell line counter screen (AID 1920065)
Method in brief: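 Kinetic fluorescence at Ex/Em 480/540, recorded every second over 3 min, served as the read-out after compound addition. Each compound was tested at 15 concentrations in triplicate on cells pre-loaded with calcium dye for 1 h.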

[6] = p53 small molecule agonists, cell-based qHTS assay with human liver microsomes (AID 1963577);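 further: p53 response element beta-lactamase reporter cells with liver microsomes plus NADPH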
Method in brief: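 In this qHTS, p53 response-element beta-lactamase cells receive test compound together with a microsome/NADPH activating system (0.5 mg/mL final each) and are incubated 16 h at 37 C before LiveBLAzer fluorescence detection.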

[7] = p53 small molecule agonists, cell-based qHTS assay with rat liver microsomes (AID 1963578)
Method in brief: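 Agonist mode in p53RE-bla reporter cells, with compounds co-incubated 16 h at 37 C alongside 0.5 mg/mL rat liver microsomes and 0.5 mg/mL NADPH (final), followed by a 2 h LiveBLAzer detection step.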

[8] = p53 small molecule agonists, cell-based qHTS assay with human liver microsomes: qHTS cell viability counter screen (AID 1963579); further: nearly all actives have a fitted effect of over 45% in size
Method in brief: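 Metabolically activated exposure: compounds, human liver microsomes and NADPH (0.5 mg/mL final apiece) were added to p53RE-bla cells seeded 5 h earlier, left 16 h at 37 C, and then assessed for viability by CellTiter-Glo luminescence.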

[9] = p53 small molecule agonists, cell-based qHTS assay with rat liver microsomes: qHTS cell viability counter screen (AID 1963580); further: nearly all actives have a fitted effect of over 45% in size
Method in brief: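 In HCT-116 cells carrying a p53 response element-bla reporter, compounds were metabolically activated in situ by rat liver microsomes with NADPH over 16 h. Cell ATP content then served as the cytotoxicity measure.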

[10] = p53 small molecule agonists, cell-based qHTS assay (AID 1963582; active means well fitted activation curve with a large enough effect in the signal ratio in the repeat runs, not every such curve was filed as active; the % refers to the signal ratio)
Method in brief: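 Reporter line: p53RE-bla. Pre-incubation 5 h, 37 C, 5% CO2; compound (DMSO, pin tool) 16 h, 37 C; B/G FRET substrate 2 h RT; fluorescence intensity read.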

[11] = target: 5-hydroxytryptamine receptor 2A (Homo sapiens) (UniProt P28223); assay: 5-hydroxytryptamine receptor 2A (HTR2A) small molecule agonists, cell-based qHTS assay (AID 1963587); further: nearly all actives have a fitted effect of over 30% in size
5-hydroxytryptamine receptor 2A (Homo sapiens), sequence (P28223 whole entry, looked up): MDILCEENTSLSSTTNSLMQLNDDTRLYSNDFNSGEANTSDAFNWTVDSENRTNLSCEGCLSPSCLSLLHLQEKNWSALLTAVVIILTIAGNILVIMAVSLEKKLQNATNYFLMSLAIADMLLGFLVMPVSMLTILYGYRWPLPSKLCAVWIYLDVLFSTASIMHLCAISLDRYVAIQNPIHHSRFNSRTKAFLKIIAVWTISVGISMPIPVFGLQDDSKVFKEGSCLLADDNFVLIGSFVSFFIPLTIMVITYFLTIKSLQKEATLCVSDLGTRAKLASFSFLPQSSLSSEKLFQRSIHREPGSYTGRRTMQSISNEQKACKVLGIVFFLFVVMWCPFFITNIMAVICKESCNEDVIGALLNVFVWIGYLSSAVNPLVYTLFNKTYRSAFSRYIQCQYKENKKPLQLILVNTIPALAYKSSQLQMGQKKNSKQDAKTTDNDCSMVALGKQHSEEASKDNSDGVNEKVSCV
Method in brief: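 HTR2A-CHO cells, plated 18 h at 37 C/5% CO2, dye-loaded 1 h at 37 C; compounds in DMSO added by pin tool (agonist mode). Intracellular calcium flux read as kinetic fluorescence on FDSS over 2 min at 1 s intervals.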

[12] = target: Muscarinic acetylcholine receptor M1 (Homo sapiens) (UniProt P11229); assay: Cholinergic receptor muscarinic 1 (CHRM1) small molecule antagonists, cell-based qHTS assay (AID 1963588); further: nearly all actives have a fitted effect of over 40% in size
Muscarinic acetylcholine receptor M1 (Homo sapiens), sequence (P11229 whole entry, looked up): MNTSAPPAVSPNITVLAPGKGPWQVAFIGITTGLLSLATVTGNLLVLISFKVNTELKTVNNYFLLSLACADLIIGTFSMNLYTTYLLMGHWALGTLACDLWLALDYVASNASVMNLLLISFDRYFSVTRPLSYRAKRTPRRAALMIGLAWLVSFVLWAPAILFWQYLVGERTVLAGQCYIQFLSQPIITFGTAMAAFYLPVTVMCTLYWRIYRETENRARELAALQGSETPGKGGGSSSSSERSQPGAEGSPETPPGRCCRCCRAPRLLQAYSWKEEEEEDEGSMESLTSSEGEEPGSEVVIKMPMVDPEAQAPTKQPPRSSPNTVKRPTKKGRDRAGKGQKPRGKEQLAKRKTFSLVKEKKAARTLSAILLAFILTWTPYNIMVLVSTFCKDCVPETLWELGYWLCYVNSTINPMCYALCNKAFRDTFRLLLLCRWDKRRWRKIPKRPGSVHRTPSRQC
Method in brief: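 CHRM1-CHO calcium-flux assay, antagonist mode. Cells were seeded 18 h, dye-loaded 1 h at 37 C and given compound for 5 min at RT, then acetylcholine was added at 50nM. FDSS fluorescence was read 3 min; 15 concentrations, three runs.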

[13] = target: Muscarinic acetylcholine receptor M1 (Homo sapiens) (UniProt P11229); assay: Cholinergic receptor muscarinic 1 (CHRM1) small molecule agonists, cell-based qHTS assay (AID 1963589); further: nearly all actives have a fitted effect of over 35% in size
Method in brief: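 Human M1 in stable CHO line; 18 h plating, 1 h dye load 37 C; cpd added (agonist mode); Ca2+ fluorescence kinetic read, 1 s intervals; 15 conc, 3 runs.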

[14] = cAMP Responsive Elements (CRE) small molecule agonists, cell-based qHTS assay (AID 1963590)
Method in brief: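 HEK 293T CRE-bla, 2,000 cells/well, 18 h preincubation 37 C/5% CO2; cpds (DMSO) pinned, 3 h; LiveBLAzer B/G FRET substrate, 2 h RT.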

[15] = cAMP Responsive Elements (CRE) small molecule antagonists, cell-based qHTS assay (AID 1963591; active means well fitted inhibition curve with a large enough effect in the signal ratio in the repeat runs, not every such curve was filed as active; the % refers to the signal ratio)
Method in brief: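 Beta-lactamase reporter read by FRET substrate (LiveBLAzer B/G) after 2 h at room temperature. CRE-bla HEK293T cells had received compound plus 0.25 uM (final) NKH477 for 3 h at 37 °C.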

[16] = target: Beta-2 adrenergic receptor (Homo sapiens) (UniProt P07550); assay: Adrenergic beta2 receptor (ADRB2) small molecule antagonists, cell-based qHTS assay (AID 1963592); further: nearly all actives have a fitted effect of over 50% in size; further: potency means the concentration at half of the fitted maximal effect
Beta-2 adrenergic receptor (Homo sapiens), sequence (P07550 whole entry, looked up): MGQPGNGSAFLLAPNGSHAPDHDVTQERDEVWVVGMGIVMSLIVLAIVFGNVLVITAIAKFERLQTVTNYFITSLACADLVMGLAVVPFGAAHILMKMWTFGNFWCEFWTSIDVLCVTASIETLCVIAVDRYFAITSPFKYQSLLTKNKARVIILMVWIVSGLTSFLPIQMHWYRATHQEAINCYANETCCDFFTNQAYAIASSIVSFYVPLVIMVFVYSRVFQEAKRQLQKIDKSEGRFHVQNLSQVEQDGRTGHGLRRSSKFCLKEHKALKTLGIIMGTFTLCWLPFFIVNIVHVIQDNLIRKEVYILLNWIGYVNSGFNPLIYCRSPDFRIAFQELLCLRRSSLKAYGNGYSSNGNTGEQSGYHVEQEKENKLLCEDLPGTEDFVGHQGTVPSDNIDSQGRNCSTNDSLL
Method in brief: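 Cells (CHO, stable ADRB2 overexpression) incubated 18-20hr at 37C; compounds added from DMSO; agonist mix (1nM isoproterenol, 100uM IBMX, 25uM Ro-20-1724) added; 0.5hr RT; d2-cAMP and anti-cAMP-cryptate added; 1hr RT; 665/615 nm read.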

[17] = target: D(2) dopamine receptor (Homo sapiens) (UniProt P14416); assay: Dopamine D2 receptor (DRD2) small molecule antagonists, cell-based qHTS assay (AID 1963595; active means well fitted inhibition curve with a large enough effect in the signal ratio in the repeat runs, with a control signal flat; the % refers to the signal ratio; further: potency means the concentration at half of the fitted maximal effect)
D(2) dopamine receptor (Homo sapiens), sequence (P14416 whole entry, looked up): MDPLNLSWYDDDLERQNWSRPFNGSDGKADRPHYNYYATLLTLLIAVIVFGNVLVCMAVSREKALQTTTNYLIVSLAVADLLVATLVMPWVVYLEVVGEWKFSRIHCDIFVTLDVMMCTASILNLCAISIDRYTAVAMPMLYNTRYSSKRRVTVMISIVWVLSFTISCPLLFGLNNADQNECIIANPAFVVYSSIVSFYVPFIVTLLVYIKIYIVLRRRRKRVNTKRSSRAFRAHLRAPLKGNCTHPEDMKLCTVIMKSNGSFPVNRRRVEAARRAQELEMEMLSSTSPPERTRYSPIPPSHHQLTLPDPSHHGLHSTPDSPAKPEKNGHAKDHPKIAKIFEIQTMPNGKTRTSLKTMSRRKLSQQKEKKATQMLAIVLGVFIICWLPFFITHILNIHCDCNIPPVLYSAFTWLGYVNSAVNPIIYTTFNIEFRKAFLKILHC
Method in brief: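 Stable D2 receptor HEK293 line, 24 h after seeding. Compound preincubated 10 min, then quinpirole (12 nM) with forskolin analogue NKH477 (200 nM), 30 min, room temperature. Detection by time-resolved FRET of cAMP.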

[18] = target: 5-hydroxytryptamine receptor 2A (Homo sapiens) (UniProt P28223); assay: 5-hydroxytryptamine receptor 2A (HTR2A) small molecule antagonists, cell-based qHTS assay (AID 1963586); further: nearly all actives have a fitted effect of over 45% in size
Method in brief: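 Antagonist-mode intracellular calcium assay: DOI (4 nM) added after 5 min compound pre-incubation at room temperature to dye-loaded HTR2A-CHO cells. Fluorescence followed for 3 min, sampled every second.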

[19] = target: Beta-2 adrenergic receptor (Homo sapiens) (UniProt P07550); assay: Adrenergic beta2 receptor (ADRB2) small molecule agonists, cell-based qHTS assay (AID 1963593);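 further: CHO cells stably overexpressing human ADRB2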
Method in brief: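 CHO cells stably over-expressing ADRB2 were plated overnight at 37C, then dosed with compounds plus a stimulation mix containing 100uM IBMX and 25uM Ro-20-1724 for 0.5hr at room temperature. cAMP was measured by HTRF competition, 1hr.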

[20] = target: D(2) dopamine receptor (Homo sapiens) (UniProt P14416); assay: Dopamine D2 receptor (DRD2) small molecule agonists, cell-based qHTS assay (AID 1963594); further: nearly all actives have a fitted effect of over 35% in size
Method in brief: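 HEK293 cells stably expressing DRD2 were cultured 24 h at 37 C, then given Ro20-1724 (0.1 mM final) and compounds for 10 min at room temperature. NKH477 (200nM) was then added for 30 min. cAMP was read by HTRF.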

| SMILES | Potency [1] | Potency [2] | Potency [3] | outcome [4] | outcome [5] | Potency [6] | Potency [7] | Potency [8] | Potency [9] | Potency [10] | Potency [11] | Potency [12] | Potency [13] | Potency [14] | Potency [15] | Potency [16] | Potency [17] | Potency [18] | Potency [19] | Potency [20] |
| --- | --- | --- | --- | --- | --- | --- | --- | --- | --- | --- | --- | --- | --- | --- | --- | --- | --- | --- | --- | --- |
| CC(COc1ccccc1)NC(C)C(O)c1ccc(O)cc1 (stereo not given) | inactive | inactive | inactive | inactive | inactive | inactive | inactive | inactive | inactive | inactive | inactive | inactive | inactive | inactive | inactive | inactive | 23.7 µM (active) | – | – | – |
| CCCC(C)C(=O)OCC (stereo not given) | inactive | inactive | inactive | inactive | inactive | inactive | inactive | inactive | inactive | inactive | inactive | inactive | – | inactive | inactive | – | inactive | inactive | inactive | inactive |
| COc1ccc2nc(NC(=O)Nc3ccccc3)sc2c1 | inactive | 0.596 µM (active) | inactive | inactive | inactive | inactive | inactive | inactive | inactive | inactive | inactive | inactive | – | inactive | inactive | 11.9 µM (active) | inactive | inactive | – | inactive |
| O=[N+]([O-])c1cccc(S(=O)(=O)NCCNS(=O)(=O)c2cccc([N+](=O)[O-])c2)c1 | inactive | inactive | inactive | inactive | inactive | inactive | inactive | inactive | inactive | inactive | inactive | inactive | inactive | – | inactive | inactive | – | – | inactive | inactive |
| CCCC1CCC(=O)O1 (stereo not given) | inactive | inactive | inactive | inactive | inactive | inactive | inactive | inactive | inactive | inactive | inactive | – | inactive | inactive | – | inactive | – | inactive | inactive | – |
| COc1cccc(O)c1 | inactive | inactive | inactive | inactive | inactive | inactive | inactive | inactive | inactive | inactive | inactive | – | inactive | inactive | – | – | inactive | – | inactive | inactive |
| O=C(O)CCC(=O)C(=O)O | inactive | inactive | inactive | inactive | inactive | inactive | inactive | inactive | inactive | inactive | inactive | inactive | inactive | inactive | inactive | inactive | inactive | – | – | inactive |
